Data from PubChem BioAssay (NCI).
Where “and” joins values, the source holds several entries; their conditions need not be identical. Equal entries are not always repeated. This is part of a sample that, as a whole, favours compounds with a hit. Of some 83,000 tested, about 20% had one in any assay.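 Percent growth is the endpoint: 0 to 100 indicates growth inhibition (40 means 60% inhibition), 0 means no net growth, and negative values indicate cell death.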 Calls of active or inactive are those of the source. The calls were made as follows: active = growth percent below 10; inactive = the rest.

Tested on: SR leukemia
Test: NCI-60 one-dose screen, 48 h (100 = growth as untreated, 0 = no growth, -100 = all killed)
Conditions: 10 µM unless noted

Row | SMILES | growth
1 | CC(=O)ON=C1C=CC(=C(C#N)c2ccccc2)C=C1 | 17.4% (inactive)
2 | O=C1C=CC(=O)N1C1c2ccccc2-c2ccccc21 | -26.9% (active)
3 | O=C(Nc1cccc(Br)c1)Oc1cccc2cccnc12 | 10.5% [100 µM] (inactive)
4 | O=C(O)c1c(Cl)c(Cl)c(Cl)c(Cl)c1-c1c2cc(I)c(=O)c(I)c-2oc2c(I)c(O)c(I)cc12 | 97.9% (inactive)
5 | COC(=O)c1nc(=S)[nH]c(C(=O)OC)c1C(=O)c1ccc2ccccc2c1 | 93.5% (inactive)
6 | O=C(Nc1ccccc1)Oc1c(Cl)c(Cl)c(Cl)c(Cl)c1Cl | 98.2% (inactive) and 99.2% (inactive)
7 | CN(C)C(=O)c1ccc(SC(=S)NCc2ccccc2)cc1 | -36.6% [100 µM] (active)
8 | COc1ccc(-c2cscc2N)cc1 | 59.1% [100 µM] (inactive)
9 | O=C1N[C@H]2[C@H](CS[C@H]2CCCCC(=O)N(CCP(c2ccccc2)c2ccccc2)CCP(c2ccccc2)c2ccccc2)N1 | 102% (inactive)
10 | CCCCCCCCCCCCCCNCc1ccccc1 | 11.8% (inactive)
11 | CC(C)(C)CC(C)(C)c1ccc(OCCSC(=N)N)cc1 | -37.7% (active)
12 | Cc1ccnc(NC(c2ccccc2)c2ccc3cccnc3c2O)c1 (configuration not stated) | 10% (inactive)
13 | CNC(=O)N/N=C/c1ccc([N+](=O)[O-])o1 | 82.8% (inactive)
14 | O=Nc1ccccc1N=O | 63.8% (inactive)
15 | O=C(/C=C\c1ccccc1)N1c2ccccc2CC1c1c[nH]c2ccccc12 (configuration not stated) | 73.5% (inactive)
16 | O=C(Nc1c(Cl)cccc1Cl)Oc1cccc2cccnc12 | 5.64% [100 µM] (active)

Row | SMILES | growth
17 | CN=C(N)N/N=C(\C)c1ccc2c(c1)Cc1cc(/C(C)=N/NC(N)=NC)ccc1-2 | -23.3% (active)
18 | COC(=O)Nc1nc2ccc(C(=O)c3ccccc3)cc2[nH]1 | 19.8% (inactive) and 2.51% (active)
19 | O=C(Nc1cccc(Br)c1)Oc1ccc(Cl)c2cccnc12 | 7.23% [100 µM] (active)
20 | O=C(CC1(O)C(=O)Nc2c(Cl)ccc(Cl)c21)c1ccc(Cl)cc1Cl (configuration not stated) | 86.9% (inactive)
21 | C[N+](C)=c1ccc2nc3c(cc(NCCCNc4cc5oc6cc(=[N+](C)C)ccc-6nc5c5ccccc45)c4ccccc43)oc-2c1 | 6.05% (active)
22 | COc1cc(NS(C)(=O)=O)ccc1Nc1c2ccccc2nc2ccccc12 | 19.4% [2.5 µM] (inactive)
23 | NC(=O)/C=C/C(=O)c1c(Cl)cccc1Cl | -42% (active)
24 | C[n+]1c(/C=C/c2ccc([N+](=O)[O-])cc2)ccc2ccccc21 | 82.7% (inactive)
25 | NC(N)=N/N=C/c1ccc([N+](=O)[O-])o1 | 98.3% (inactive)
26 | S=C(NCCNC(=S)[S][Sn]([c]1ccccc1)([c]1ccccc1)[c]1ccccc1)[S][Sn]([c]1ccccc1)([c]1ccccc1)[c]1ccccc1 | 0.639% (active)
27 | CCC(CCCN(CC)CCc1ccccc1)OC(=O)c1cc(OC)c(OC)c(OC)c1 (configuration not stated) | 78.7% (inactive)
28 | COc1ccccc1OC(=O)Oc1ccccc1OC | 103% (inactive) and 101% (inactive)
29 | CCN(CC)CCOc1ccc(-c2nc3cc(Cl)ccc3s2)cc1 | -69.6% (active)
30 | O=[N+]([O-])c1ccc(N=Nc2ccc(O)cc2O)cc1 | 16.6% (inactive)
31 | Cc1cc(N)c2ccccc2[n+]1CCCCCCCCCC[n+]1c(C)cc(N)c2ccccc21 | -53% (active) and 3.2% (active)
32 | CN(C)C(=O)SC1=C(c2c(Cl)cccc2Cl)C(=O)c2ccccc21 | -36.3% (active)
